Compound activity from PubChem.
A selection: hits, their analogues and other compounds. The true share with any hit is near 21%.
ELG1 repair inh = ELG1-dependent DNA repair inhibition; Potency, µM (doses to about 46.1 µM), inactives show at the top dose activity change, negative = inhibition, actives largely listed as inhibitors; HEK293T ELG1-luciferase reporter, luminescence, 16 h; DNA damage induced by 5-fluorouridine; actives 2.3% (n = 330,000); note: potency is the fitted concentration of half-maximal effect; nearly all actives have a fitted effect of over 55% in size
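Reporter activity after DNA damage by 5-fluorouridine is monitored. Compound-treated cells incubate 16 hr at 37 °C, then ONE-Glo is added for 30 min before luminescence reading.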
TDP1 cell noCPT = qHTS for Inhibitors of human tyrosyl-DNA phosphodiesterase 1 (TDP1): qHTS in cells in absence of CPT; DT40 Tdp1-/- hTDP1 cells, no CPT, ATP luminescence, 48 h; Potency, µM (top dose mostly 46.2 µM), without a hit: top-dose activity change, negative = growth inhibition, actives largely listed as inhibitors; actives 15% (n = 420,000); note: potency is the fitted concentration of half-maximal effect; nearly all actives have a fitted effect of over 55% in size
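Compound effects on proliferation are scored in DT40 Tdp1-/-;hTDP1 cells in the absence of CPT. ATP levels (CellTiter-Glo luminescence) are recorded after a ≥48 hr, 37 °C incubation.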
IL-1B inflam inh = blocks inflammasome-driven IL-1 beta release. actives 4.7% (n = 360,000). THP-1 LPS/ATP IL-1B secretion, AlphaLISA, 16 h; stronger effect = lower value. activity change, % at 57.5 µM; in the data active = activity change below about -50%; inconclusive = mostly about -30% to -49%
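THP-1 cells pretreated 1 hr with compounds (up to 57.5 uM final), then stimulated with LPS (250 ng/mL final) plus ATP (1.25 mM final); secreted IL-1B measured by AlphaLISA after 16 hr, decreased signal indicating inhibition.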
Gal4-VP16 FLuc = counter-screen for ROR gamma inhibitors: Gal4-VP16 reporter | Potency, µM (series often up to 53.6 µM), inactives show at the top dose activity, negative = inhibition, actives largely listed as inhibitors | actives 3.5% (n = 310,000) | Drosophila S2 Gal4-VP16 UAS-luciferase, luminescence, 20 h;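 note: Gal4-VP16 expression switched on by copper sulfate through the metallothionein promoter; potency is the fitted concentration of half-maximal effect; nearly all actives have a fitted effect of over 50% in size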
RORgamma inh = blocks mouse ROR gamma transcriptional activity; P51450; Drosophila S2 Gal4-RORgamma UAS-luciferase reporter, 20 h; Potency, µM (doses to about 53.6 µM), for inactives: top-dose activity change, negative = inhibition, usual class: inhibitors; actives 5.4% (n = 310,000); AID 2551; note: potency is the fitted concentration of half-maximal effect; nearly all actives have a fitted effect of over 60% in size
Target sequence (P51450 whole entry, looked up, the tested form may be a part): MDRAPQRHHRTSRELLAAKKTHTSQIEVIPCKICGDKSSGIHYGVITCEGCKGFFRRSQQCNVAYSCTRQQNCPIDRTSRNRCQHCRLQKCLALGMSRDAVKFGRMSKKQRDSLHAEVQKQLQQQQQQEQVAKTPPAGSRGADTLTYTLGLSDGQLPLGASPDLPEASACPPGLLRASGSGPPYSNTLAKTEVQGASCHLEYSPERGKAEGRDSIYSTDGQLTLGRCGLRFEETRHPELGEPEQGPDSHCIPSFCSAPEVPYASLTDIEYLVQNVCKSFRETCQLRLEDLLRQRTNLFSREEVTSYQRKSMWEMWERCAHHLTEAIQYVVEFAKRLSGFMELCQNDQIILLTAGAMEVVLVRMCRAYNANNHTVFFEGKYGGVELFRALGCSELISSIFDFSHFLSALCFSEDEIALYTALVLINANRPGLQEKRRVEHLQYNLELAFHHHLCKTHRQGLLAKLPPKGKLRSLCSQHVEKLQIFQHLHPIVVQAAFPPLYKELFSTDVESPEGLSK
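Stably transfected Drosophila Schneider cells are the test system, with ROR gamma fused to Gal4 and luciferase under UAS control; luminescence is read after 20 hr of 700 uM copper sulfate induction at ambient temperature.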
TDP1 cell CPT = DT40-hTDP1 cell growth loss with CPT | Potency, µM (series often up to 46.2 µM), without a hit: at the highest dose activity change, negative = growth inhibition, hits mostly inhibitors | AID 686979 | chicken DT40 Tdp1-/-;hTDP1 cells + 20 nM CPT, ATP luminescence, 48 h | actives 12% (n = 420,000); note: potency is the fitted concentration of half-maximal effect; nearly all actives have a fitted effect of over 55% in size
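Chicken DT40 Tdp1-/- cells stably complemented with human TDP1 were seeded at 400 cells/well in medium containing 20 nM camptothecin, exposed to pin-transferred compounds, and grown at 37 °C for at least 48 hr. Viability was read as ATP luminescence.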
The depositor's hits bear a star; [ ] = dose if it differs, or a comment. Unless noted, calls come from the whole dose curve; as a rule, active = well fitted curve in the direction sought with a large enough effect; inconclusive = small, poorly fitted or top-dose-only effect, or another doubt; inactive = no such curve, though single readings can be large; an effect the other way counts as inactive or inconclusive. % is set by controls: 0 for no effect and ±100 for the full control effect.

What do the screens show for `COc1ccc2c(c1)NC(c1cccnc1)=NC(c1ccc(F)cc1)=N2`?
TDP1 cell noCPT: 9.2µM*; TDP1 cell CPT: 15µM*

How did COc1cccc(NC(=O)/C(C#N)=C/c2c(C)n(Cc3ccc(Cl)cc3)c3ccccc23)c1 do in these assays?
TDP1 cell noCPT: inconclusive; TDP1 cell CPT: -23%

How did COc1ccccc1NS(=O)(=O)c1ccc(OC)c([N+](=O)[O-])c1 do in these assays?
ELG1 repair inh: -8%; TDP1 cell noCPT: -13%; IL-1B inflam inh: 0; Gal4-VP16 FLuc: 3%; RORgamma inh: 26%; TDP1 cell CPT: 1%

Results for Cc1occc1C(=O)N/N=C/C(Br)=C\c1ccccc1 ?
ELG1 repair inh: inconclusive; TDP1 cell noCPT: 12µM*; IL-1B inflam inh: inconclusive; Gal4-VP16 FLuc: inconclusive; RORgamma inh: -39%; TDP1 cell CPT: 18µM*

Results for Cc1occc1C(=O)N/N=C/c1ccc(N(C)C)cc1 ?
ELG1 repair inh: inconclusive; TDP1 cell noCPT: -24%; IL-1B inflam inh: -17; Gal4-VP16 FLuc: inconclusive; RORgamma inh: 10µM*; TDP1 cell CPT: 0%

What do the screens show for `COc1cccc(NC(=O)C2CCN(S(=O)(=O)c3ccc(N4CCCC4=O)cc3)CC2)c1`?
TDP1 cell noCPT: inconclusive; IL-1B inflam inh: 18; TDP1 cell CPT: 15µM*

How did O=C(Cc1ccccc1)Nc1ccnn1C1CCN(Cc2nccs2)CC1 do in these assays?
ELG1 repair inh: 4%; TDP1 cell noCPT: 36%; IL-1B inflam inh: 0; Gal4-VP16 FLuc: 7%; RORgamma inh: 2%; TDP1 cell CPT: 0%

What do the screens show for `Cc1ccc(C(=O)N/C(=C\c2ccc(-c3cccc([N+](=O)[O-])c3)o2)C(=O)NC(C)(C)C)cc1`?
ELG1 repair inh: inconclusive; TDP1 cell noCPT: 16µM*; IL-1B inflam inh: -7; Gal4-VP16 FLuc: inconclusive; RORgamma inh: 26%; TDP1 cell CPT: 15µM*

What do the screens show for `Oc1ccc(/C=C/c2nc(-c3ccccc3O)n(-c3ccccc3)n2)c(O)c1`?
TDP1 cell noCPT: inconclusive; TDP1 cell CPT: -70%

What do the screens show for `O=C(NNC(=O)c1ccc(-c2ccccc2)cc1)c1ccccc1`?
ELG1 repair inh: inconclusive; TDP1 cell noCPT: -6%; IL-1B inflam inh: -10; Gal4-VP16 FLuc: inconclusive; RORgamma inh: 30%; TDP1 cell CPT: -18%

Results for O=C(Cn1c(=O)nc(-c2ccccc2F)c2cc(Cl)ccc21)Nc1ccccc1C(F)(F)F ?
TDP1 cell noCPT: inconclusive; TDP1 cell CPT: -28%

Results for Fc1ccc(CNC(=S)NCc2ccccc2)cc1 ?
ELG1 repair inh: 4%; TDP1 cell noCPT: -7%; IL-1B inflam inh: -21; Gal4-VP16 FLuc: inconclusive; RORgamma inh: 11µM*; TDP1 cell CPT: 8%

How did Cc1cc(C)c(C#N)c(SCC(=O)Nc2ccc(S(=O)(=O)Nc3ncccn3)cc2)n1 do in these assays?
ELG1 repair inh: -9%; TDP1 cell noCPT: inconclusive; IL-1B inflam inh: inactive; Gal4-VP16 FLuc: 13µM*; RORgamma inh: 8.9µM*; TDP1 cell CPT: -6%

Results for CCc1nnc(NC(=O)CSc2nc(-c3ccccc3)cc(-c3ccc(OC)cc3)c2C#N)s1 ?
ELG1 repair inh: 14%; TDP1 cell noCPT: 21µM*; IL-1B inflam inh: 7; Gal4-VP16 FLuc: 0%; RORgamma inh: -5%[10 µM]; TDP1 cell CPT: 23µM*

How did Cn1ncc2c(N3CCOCC3)ncnc21 do in these assays?
ELG1 repair inh: inconclusive; TDP1 cell noCPT: -18%; IL-1B inflam inh: -11; Gal4-VP16 FLuc: -3%; RORgamma inh: 7%; TDP1 cell CPT: -25%

Results for Clc1ccc(-c2csc(=Nc3cccnc3)n2CCCn2ccnc2)cc1Cl ?
ELG1 repair inh: 8.2µM*; TDP1 cell noCPT: 15µM*; IL-1B inflam inh: -88*; Gal4-VP16 FLuc: -10%; RORgamma inh: inconclusive; TDP1 cell CPT: 23µM*

Results for C=CCn1c(Cc2nc3ccccc3[nH]2)n[nH]c1=S ?
ELG1 repair inh: inconclusive; TDP1 cell noCPT: 8%; IL-1B inflam inh: 13; RORgamma inh: -9%[0.365 µM]; TDP1 cell CPT: 0%
